Reference: PubChem BioAssay (EPA / NIEHS)
Values joined by “and” are separate entries in the source; they are usually repeats but may differ in a detail not shown here. Equal values may be shown once. Results filed as inconclusive are left out. The source holds several records for some structures; these can differ, active in one and inactive in another. Active and inactive are the calls of the source. The calls were made as follows, unless noted: active = hit-call score of the fitted dose curve at least 0.9, where 1 is the maximum; inactive = score below 0.9.

Assays:
[1] = CCTE_Mundy_HCI_Cortical_Synap_Neur_Matur_NeuriteSpotCountPerNeuriteLength: CCTE's Synaptogenesis and Neurite Maturation Assay in rat cortical cells for Neurite Spot Count per Neurite Length, Mundy Lab (AID 2284210)
Procedure, shortened: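 Neurite-associated synapse density (synaptophysin puncta per unit neurite length) is measured by fluorescence high-content imaging in rat cortical cultures treated from DIV 7 and fixed at DIV 12, with DMSO as negative control.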

[2] = CCTE_Mundy_HCI_Cortical_Synap_Neur_Matur_BPCount: CCTE's Synaptogenesis and Neurite Maturation Assay in rat cortical cells for Branch Point Count, Mundy Lab (AID 2284211)
Procedure, shortened: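 In this multiplexed morphology assay, cortical cells from rat receive chemicals at DIV 7 and are fixed at DIV 12, then immunostained and imaged; branch points are counted, with DMSO as baseline.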

[3] = CCTE_Mundy_HCI_Cortical_NOG_NeuriteCount: CCTE's Neurite Outgrowth Assay in rat cortical cells for Neurite Count, Mundy Lab (AID 2284212);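 also: cells fixed about two days after chemical exposure began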
Procedure, shortened: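 Rat cortical primary cells; compound added 2 h post-plating, 1/10 dilution of working solution. Anti-betaIII-tubulin/AF488 ICC; ArrayScan neurite count vs DMSO.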

[4] = CCTE_Mundy_HCI_Cortical_NOG_NeuriteLength: CCTE's Neurite Outgrowth Assay in rat cortical cells for Neurite Length, Mundy Lab (AID 2284213);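 as to AC50: neurites imaged about 48 to 50 h after chemical exposure began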
Procedure, shortened: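 First, rat primary cortical cells were plated and, 2 h later, given test chemical as a 1/10 dilution. Finally, βIII-tubulin immunostaining enabled automated imaging of neurite length.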

[5] = CCTE_Mundy_HCI_Cortical_Synap_Neur_Matur_NeuriteLength: CCTE's Synaptogenesis and Neurite Maturation Assay in rat cortical cells for Neurite Length, Mundy Lab (AID 2284214)
Procedure, shortened: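 DMSO-normalised neurite length, from high-content imaging of anti-MAP2-stained rat cortical cells fixed at DIV 12. Glia were suppressed with AraC (DIV 5) before chemical exposure from DIV 7.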

[6] = CCTE_Mundy_HCI_Cortical_Synap_Neur_Matur_NeuriteSpotCountPerNeuron: CCTE's Synaptogenesis and Neurite Maturation Assay in rat cortical cells for Neurite Spot Count per Neuron Count, Mundy Lab (AID 2284215)
Procedure, shortened: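 High-content imaging counts synaptophysin puncta along MAP2-labelled neurites per neuron after chemical exposure of rat cortical cells from DIV 7 to termination at DIV 12 (AraC added DIV 5). Loss of signal relative to DMSO.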

[7] = CCTE_Mundy_HCI_Cortical_Synap_Neur_Matur_SynapseCount: CCTE's Synaptogenesis and Neurite Maturation Assay in rat cortical cells for Synapse Count, Mundy Lab (AID 2284218)
Procedure, shortened: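 Endpoint: synapses/neuron by HCI (synaptophysin puncta on MAP2-labelled neurites, Hoechst nuclei). Rat primary cortical cells, AraC DIV 5, dosed DIV 7, fixed DIV 12; DMSO negative control.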

[8] = CCTE_Mundy_HCI_hN2_NOG_NeuriteCount: CCTE's Neurite Outgrowth Assay in human hN2 cells for Neurite Count, Mundy Lab (AID 2284219; active = hit-call score of the fitted dose curve at least 0.9, where 1 is the maximum)
Procedure, shortened: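 In this morphology assay, hNP1-derived neurons received test chemical 2 h post-plating and were fixed two days later in warm paraformaldehyde/sucrose containing Hoechst 33342. Neurites, labelled by rabbit anti-βIII-tubulin (1:800) and Alexa Fluor-488 (1:500), were counted automatically.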

[9] = CCTE_Mundy_HCI_hN2_NOG_NeuriteLength: CCTE's Neurite Outgrowth Assay in human hN2 cells for Neurite Length, Mundy Lab (AID 2284220; active = hit-call score of the fitted dose curve at least 0.9, where 1 is the maximum)
Procedure, shortened: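 Using βIII-tubulin immunofluorescence and Hoechst nuclear counterstain, this component quantifies neurite length in hNP1-derived neurons.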

[10] = CCTE_Mundy_HCI_Cortical_Synap_Neur_Matur_NeuriteCount: CCTE's Synaptogenesis and Neurite Maturation Assay in rat cortical cells for Neurite Count, Mundy Lab (AID 2284222)
Procedure, shortened: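 In this multiplexed morphology readout, rat primary cortical neurons are fixed at DIV 12 following dosing at DIV 7 and stained for MAP2, synaptophysin and nuclei. High-content image analysis yields neurite count.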

[11] = CCTE_Mundy_HCI_Cortical_Synap_Neur_Matur_CellBodySpotCount: CCTE's Synaptogenesis and Neurite Maturation Assay in rat cortical cells for Cell Body Spot Count, Mundy Lab (AID 2284223)
Procedure, shortened: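 High-content imaging counts synaptophysin puncta on neuronal cell bodies per neuron after MAP2/synaptophysin immunostaining. Rat primary cortical cells, glia arrested with AraC at DIV 5, were exposed DIV 7–12; signal decrease measured against DMSO.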

[12] = CCTE_Mundy_HCI_hN2_NOG_NeuronCount: CCTE's Neurite Outgrowth Assay in human hN2 cells for Neuron Count, Mundy Lab (AID 2284221; active = hit-call score of the fitted dose curve at least 0.9, where 1 is the maximum)
Procedure, shortened: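 Read-out is the number of betaIII-tubulin-positive neurons imaged by automated high-content analysis, with DMSO as negative control.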

[13] = IUF_NPC1_viability_72hr: Viability Assessment at 72 hours in the Leibniz Research Institute for Environmental Medicine (IUF) Neural Progenitor Cell Proliferation Assay (NPC1) (AID 2284209)
Procedure, shortened: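 Three-day continuous exposure of human neural progenitor spheres under EGF/FGF-driven proliferation; cell viability scored by alamar blue signal versus DMSO.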

[14] = CCTE_Mundy_HCI_hNP1_Pro_ResponderAvgInten: CCTE's Proliferation Assay in human neuroprogenitor cells, Mundy Lab (AID 2284224; active = hit-call score of the fitted dose curve at least 0.9, where 1 is the maximum;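 also: human neural progenitor cells hNP1 derived from WA09 embryonic stem cells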)
Procedure, shortened: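 Human neuroprogenitors (hNP1, WA09 lineage) receive test chemical after 40 to 44 hours of attachment. A four-hour BrdU pulse begins twenty hours later, followed by fixation and high content imaging; signal is referenced to DMSO controls.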

[15] = BSK_BT_PBMCCytotoxicity: PBMC Cytotoxicity Assessment in the BioMAP Diversity Plus: BT Assay (AID 2284225); settings: primary human B cells with PBMC;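 also: PBMC viability measured by Alamar Blue dye reduction fluorescence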
Procedure, shortened: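 Primary human co-culture of B cells and PBMC, pre-dosed 1 h then activated with SEB and TSST-1. Cytotoxicity is taken from Alamar Blue dye reduction, added for 6 h at the end of a 90 h incubation.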

[16] = read-out: Secreted IgG (sIgG), gene 3500; experiment: BSK_BT_sIgG: BioMAP Diversity Plus: BT Assay for Secreted IgG (sIgG) Biomarker Activity (AID 2284226); settings: primary human B cells with PBMC
Procedure, shortened: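 In this multiplexed co-culture system, ELISA quantifies sIgG 24 h post-treatment. Endpoint analysis uses positive fitting direction, DMSO negative control.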

[17] = BSK_BT_Bcell_Proliferation: Viability Assessment in the BioMAP Diversity Plus: BT Assay for B cell Proliferation (AID 2284227); settings: primary human B cells with PBMC
Procedure, shortened: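 Using a human primary B cell–PBMC co-culture, the assay measures total protein by sulforhodamine B absorbance as a gauge of proliferation after 72 h. Analysis followed the positive fitting direction with DMSO as baseline.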

[18] = read-out: Interleukin 6 (IL6), IL6 (gene 3569); experiment: BSK_BT_xIL6: BioMAP Diversity Plus: BT Assay for Interleukin 6 (IL6) Biomarker Activity (AID 2284228); settings: primary human B cells with PBMC
Procedure, shortened: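 Secreted IL-6 in the primary human B cell plus PBMC system, measured by Luminex at 24 h post-chemical, DMSO as baseline. Alamar Blue viability: 75,000 cells/well, chemical 1 h before SEB/TSST-1 (20 ng/mL each), 90 h, then 6 h dye.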

[19] = read-out: Interleukin 17A (IL17A), IL17A (gene 3605); experiment: BSK_BT_xIL17A: BioMAP Diversity Plus: BT Assay for Interleukin 17A (IL17A) Biomarker Activity (AID 2284229); settings: primary human B cells with PBMC
Procedure, shortened: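 Luminex xMAP quantification of secreted IL-17A after 24 h chemical exposure of a primary human B cell/PBMC co-culture. Signal increases fitted relative to DMSO negative control.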

[20] = TAMU_PeakParms_SingleDonor1434_Chronotropy: Texas A&M University (TAMU) 1.5-hr Human Induced Pluripotent Stem Cell (iPSC)-derived Cardiomyocytes Calcium (Ca+2) Flux Assay for Cardiotoxicity: Chronotropy (changes in peak frequency) (AID 2284217); settings: actives raise or lower the signal
Procedure, shortened: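 Using fluorescent Ca2+ flux, average beats per second are measured in human iPSC-derived cardiomyocytes treated 90 min (0.5% DMSO vehicle, 0.2–100 uM). Non-beating data points are removed; activity is modeled in both directions relative to DMSO controls.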

Measured: AC50

OC(Cn1cncn1)(Cn1cncn1)c1ccc(F)cc1F
inactive: [1] | [2] | [3] | [4] | [5] | [6] | [7] | [8] | [9] | [10] | [11]

NC(=O)N1c2ccccc2C=Cc2ccccc21
inactive: [1] | [2] | [3] | [4] | [5] | [6] | [7] | [8] | [9] | [12] | [10] | [11]

Nc1ccn([C@@H]2O[C@H](CO)[C@@H](O)[C@@H]2O)c(=O)n1
inactive: [1] | [2] | [5] | [6] | [7] | [11]
active: [13] 0.191 µM | [1] 23.2 µM | [2] 7.42 µM | [3] 9.69 µM and 4.75 µM | [4] 9.08 µM and 3.77 µM | [5] 11.9 µM | [6] 12.4 µM | [7] 12.4 µM | [10] 12.6 µM and 15 µM | [11] 11.7 µM | [14] 9.56 nM and 3.83 nM

FC(F)(F)C(F)(F)C(F)(F)C(F)(F)C(F)(F)C(F)(F)I
inactive: [14] | [15] | [16] | [17] | [18] | [19]

C[Si](C)(C)C(F)(F)C(F)(F)C(F)(F)F
inactive: [15] | [16] | [17] | [18] | [19]

c1ccc2c(c1)-c1cccc3c1c-2cc1ccccc13
active: [20] 4.53 µM

OCc1c[nH]c2ccccc12
inactive: [15] | [19]
active: [16] 30.8 µM | [17] 3.97 µM | [18] 3.97 µM

CCCC(CCC)C(=O)O
active: [13] 2090 µM
inactive: [1] | [2] | [3] | [4] | [5] | [6] | [20] | [7] | [8] | [9] | [12] | [10] | [11]

O=C(Cl)C(F)(F)C(F)(F)C(F)(F)C(=O)Cl
inactive: [15] | [16] | [17] | [18] | [19]

OC[C@H]1O[C@@](CO)(O[C@H]2O[C@H](CO)[C@@H](O)[C@H](O)[C@H]2O)[C@@H](O)[C@@H]1O
inactive: [20]

S=P(N1CC1)(N1CC1)N1CC1
inactive: [15] | [18] | [19]
active: [16] 2.71 µM | [17] 8.1 µM

COc1cc2c(c(OC)c1OC)-c1ccc(OC)c(=O)cc1[C@@H](NC(C)=O)CC2
inactive: [1] | [20]
active: [2] 0.0374 µM | [3] 17.2 nM | [4] 12.4 nM | [5] 0.0354 µM | [6] 0.0297 µM | [7] 0.0302 µM | [8] 0.00966 µM | [9] 0.00931 µM | [12] 0.0262 µM | [10] 440 nM | [11] 0.0427 µM

FC(F)C(F)(F)COCC1CO1 (centres undefined)
inactive: [15] | [16] | [17] | [18] | [19]

Cn1cc[nH]c1=S
inactive: [13] | [1] | [2] | [3] | [4] | [5] | [6] | [7] | [10] | [11]

NNC(=O)c1ccncc1
inactive: [1] | [2] | [3] | [4] | [5] | [6] | [7] | [8] | [9] | [10] | [11]

Cc1cccc(O)c1C
inactive: [15] | [16] | [17] | [18] | [19]

FC(F)=C(F)C(F)(F)C(F)(F)C(F)(F)C(F)(F)C(F)(F)C(F)(F)F
inactive: [15] | [16] | [17] | [18] | [19]

OC(O)(C(F)C(O)(O)C(F)(F)F)C(F)(F)F
active: [16] 32.6 µM and 39.1 µM | [17] 30 µM | [18] 53.3 µM and 52 µM
inactive: [15] | [19]

O=S(=O)(O)CCC(F)(F)C(F)(F)C(F)(F)C(F)(F)C(F)(F)C(F)(F)F
inactive: [15] | [16] | [17] | [18] | [19]
active: [17] 30 µM

FC(F)(F)COC(OCC(F)(F)F)OCC(F)(F)F
inactive: [15] | [16] | [17] | [18] | [19]

CC(C)C(=O)Nc1ccc([N+](=O)[O-])c(C(F)(F)F)c1
inactive: [20]

CCN(CC)C(=S)SSC(=S)N(CC)CC
active: [20] 8.82 µM

NCC(F)(F)C(F)(F)C(F)(F)C(F)(F)F
inactive: [15] | [16] | [17] | [18] | [19]

C[C@]12C=CC(=O)C=C1CC[C@H]1[C@@H]3C[C@@H](O)[C@](O)(C(=O)CO)[C@@]3(C)C[C@H](O)[C@@]12F
active: [1] 23.9 µM | [2] 2.18 µM | [3] 22700 nM | [4] 19700 nM | [5] 2.59 µM | [6] 3 µM | [7] 4.2 µM | [10] 18800 nM | [11] 15 µM
inactive: [14]

c1ccc2cc3ccccc3cc2c1
active: [20] 20.2 µM
inactive: [1] | [2] | [3] | [4] | [5] | [6] | [7] | [10] | [11]

OCCC(F)(F)C(F)(F)C(F)(F)C(F)(F)F
inactive: [15] | [16] | [17] | [18] | [19]
